These results are taken from PubChem BioAssay (NCI).

What all share (assay): NCI-60 one-dose screen, 48 h (100 = growth as untreated, 0 = no growth, -100 = all killed)
Conditions in all cases: 10 µM

Experiment [1] has as its system HT29 colon.
The subject of experiment [2] is SNB-75 CNS.
For experiment [3], the system named is SNB-19 CNS.
Experiment [4] relates to U251 CNS.
In experiment [5] the test system is PC-3 prostate.
Experiment [6] relates to SK-MEL-5 melanoma.
For experiment [7], the system named is UACC-62 melanoma.
Experiment [8] deals with LOX IMVI melanoma.
Experiment [9] relates to SK-MEL-28 melanoma.
In experiment [10] the test system is SK-MEL-2 melanoma.
Experiment [11] has as its system EKVX NSCLC.
The test system of experiment [12] is SN12C renal.
In experiment [13] the test system is UO-31 renal.
For experiment [14], the system named is TK-10 renal.
The subject of experiment [15] is ACHN renal.
Experiment [16] concerns CAKI-1 renal.
In experiment [17] the test system is A498 renal.
Experiment [18] has as its system CCRF-CEM leukemia.
Experiment [19] has as its system MOLT-4 leukemia.

About 83,000 compounds went through this panel and 20% of them were active in at least one assay; those are over-represented in the sample as a whole.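 Cell lines were cultured in 96-well plates, exposed to a single compound concentration, and assessed for percent growth 48 hours later.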 Unmarked numbers belong to inactive results. Calls of active or inactive are those of the source. How the source made its calls: active means growth percent below 10; inactive means the rest.

`CC(=O)Nc1ccc(-c2cn(-c3cccc(C(=O)Nc4cc(C(F)(F)F)cc(C(F)(F)F)c4)c3)nn2)cn1`: the growth is -37.4% (active) in experiment [1]; -6.74% (active) in experiment [2]; -42.4% (active) in experiment [3]; -66.2% (active) in [4]; -59.5% (active) in experiment [5]; -38.9% (active) in experiment [6]. Also, the growth was -46.2% (active) in [7]; -100% (active) in experiment [8]; -46.4% (active) in experiment [9]; -38.6% (active) in [10]; -25.7% (active) in experiment [11]; -50.1% (active) in [12]. Also, the growth in experiment [13] was 1.1% (active); in experiment [14], -10.4% (active); in experiment [15] it was -26.2% (active); in experiment [16] it was -44.3% (active); in experiment [17], -30.2% (active); in [18], -25.4% (active). The growth in experiment [19] was -37.1% (active).
`COc1ccc(CN2[C@H](C(=O)NCCCCCCC(=O)NO)Cc3c([nH]c4ccccc34)[C@H]2C2CC2)cc1`: the growth in experiment [1] was 6.33% (active); in [2], 10.2%; in experiment [3], 6.72% (active); in experiment [4], -20.8% (active); in experiment [5], 19.1%; in [6] it was -88% (active). Besides, the growth in [7] is -68.6% (active); in experiment [8], -100% (active); in [9], 9.84% (active); in [10], -16.7% (active); in experiment [11], 16.8%; in experiment [12] it was 7.85% (active). Also, the growth was 7.67% (active) in [13]; -19.7% (active) in experiment [14]; 0.712% (active) in experiment [15]; 4% (active) in experiment [16]; -38.3% (active) in experiment [17]; 19.7% in [18]. Besides, the growth in experiment [19] was 12.2%.
Turning to `C=C1CCC2C3(C)COC(c4cccc(F)c4)OC3CCC2(C)C1CC(O)C1=CCOC1=O` (configuration not stated), the growth in experiment [1] is 34.7%; in [3], 95.4%; in experiment [4], 70.2%; in experiment [5], 45.1%; in experiment [6], 60.1%; in experiment [7], 64.6%. Moreover, the growth was 64.1% in [9]; 75.9% in experiment [10]; 87.9% in experiment [11]; 44.3% in experiment [12]; 57.1% in experiment [13]; 113% in [14]. Besides, the growth in [15] is 68.6%; in experiment [16] it was 74.7%; in [17], 125%; in experiment [18], 23.2%; in experiment [19], 41%.
Turning to `CC(=O)Nc1ccc(-n2cnc3cc(-c4ccc(O)cc4)ccc32)cc1F`, the growth was -9.81% (active) in experiment [1]; 24.1% in experiment [2]; 36.2% in experiment [3]; 16.7% in experiment [4]; 22.8% in [5]; 12.5% in experiment [6]. For the same molecule, the growth is 13.9% in experiment [7]; 27.8% in experiment [8]; 49.4% in [9]; 36.3% in [10]; 60.6% in experiment [11]; 21.5% in [12]. In addition, the growth in [13] is 20.7%; in experiment [14], 49.2%; in experiment [15], 20.4%; in experiment [16], 17.9%; in experiment [17], 72.4%; in experiment [18], 8% (active). Besides, the growth in experiment [19] was -0.0266% (active).
For the molecule `O=C(c1ccc(Cl)cc1)C1[C@H](c2ccccc2Br)[C@@H](c2ccccc2)NC12C(=O)Nc1ccc(Cl)cc12` (some centres not stated), the growth in [1] was -14.6% (active); in experiment [2], 36.5%; in [3] it was 33.6%; in [4], 6.14% (active); in [5], 38.1%; in experiment [6], 15.9%. The growth in [7] is 22%; in [8], -91% (active); in experiment [9] it was 55.4%; in experiment [10] it was 13.8%; in [11], 16.5%; in experiment [12], -58.6% (active). Moreover, the growth in experiment [13] is 16.5%; in experiment [14] it was 42.5%; in experiment [15], 9.92% (active); in experiment [16], 8.98% (active); in experiment [17] it was 72.4%; in experiment [18], 18.8%. For the same molecule, the growth in experiment [19] was 18%.
As for `O=C(c1ccc(Cl)cc1)C1[C@H](c2ccc(Br)cc2)[C@@H](c2ccccc2)NC12C(=O)Nc1ccc(Br)cc12` (some centres not stated), the growth in [1] is -54.5% (active); in experiment [2] it was 0.834% (active); in experiment [3], -51% (active); in experiment [5], -23.5% (active); in experiment [6], -60.3% (active); in experiment [7], -83.9% (active). Besides, the growth in [8] is -100% (active); in [9], -93.8% (active); in [10], -93.4% (active); in experiment [11], -61.1% (active); in experiment [12], -97.1% (active); in experiment [13], -75.7% (active). Besides, the growth was -78.7% (active) in experiment [14]; -39.6% (active) in [15]; -93.9% (active) in [16]; -17.1% (active) in [17]; -7.91% (active) in experiment [18]; -33% (active) in experiment [19].
With `COC(=O)C[C@](O)(CCCC(C)(C)O)C(=O)O[C@H]1C(OC)=C[C@@]23CCC(=O)N2CCc2cc4c(cc2[C@@H]13)OCO4`, the growth was 93.6% in [1]; 94.6% in experiment [2]; 84.4% in experiment [3]; 114% in experiment [4]; 89.5% in experiment [5]; 98.3% in experiment [6]. Further, the growth was 89.5% in [7]; 78% in experiment [8]; 103% in [9]; 110% in experiment [10]; 103% in experiment [11]; 115% in experiment [12]. The growth is 65% in experiment [13]; 101% in experiment [14]; 101% in experiment [15]; 94.3% in experiment [16]; 76.6% in [17]; 101% in experiment [18]. Moreover, the growth in experiment [19] is 73.4%.
`COc1ccc2ncc(C#Cc3cncc(C(=O)Nc4ccc(CN5CCN(C)CC5)c(C(F)(F)F)c4)c3)n2n1`: the growth in experiment [1] was -51.8% (active); in experiment [2], -91.1% (active); in experiment [3], -86.2% (active); in [4] it was -59.8% (active); in experiment [5] it was -59.6% (active); in experiment [6], -100% (active). For the same molecule, the growth in [7] was -79.6% (active); in experiment [8], -94.6% (active); in [9] it was -91.8% (active); in experiment [10] it was -55.3% (active); in [11], -99.7% (active); in experiment [12], -93.5% (active). The growth in experiment [13] is -90.1% (active); in experiment [14] it was -76% (active); in experiment [15], -98.3% (active); in experiment [16] it was -75.8% (active); in experiment [17], 31.7%; in experiment [18], 2.67% (active). Moreover, in experiment [19], the growth was -26.7% (active).
As for `O=C(CNc1nc(-c2ccccc2)cs1)Nc1ccc([N+](=O)[O-])cc1Cl`, the growth was 34.8% in [1]; 82.3% in [2]; 43.8% in experiment [3]; 15.8% in [4]; 38.2% in experiment [5]; 8.63% (active) in experiment [6]. The growth in experiment [7] is 20.5%; in experiment [8], -11.1% (active); in [9] it was 62.1%; in experiment [10], 20.1%; in experiment [11], 18.5%; in experiment [12], 13.4%. Besides, the growth is 25.5% in [13]; 52.9% in experiment [14]; 38.8% in experiment [15]; 44.9% in experiment [16]; 55% in [17]; 15.3% in experiment [18]. The growth in [19] is 11%.
Consider `O=C(CNc1nc(-c2ccccc2)cs1)Nc1cccc(Cl)c1`, for which the growth in [1] was 32.1%; in experiment [2] it was 50.2%; in experiment [3], 51%; in experiment [4], 26.9%; in experiment [5] it was 18.9%; in experiment [6], 35.5%. For the same molecule, the growth in [7] is 19.8%; in experiment [8], 7.96% (active); in experiment [9], 42.8%; in [10], 38.2%; in experiment [11], 13.6%; in experiment [12], 41.4%. Further, the growth was 9.97% (active) in experiment [13]; 52.5% in [14]; 28.3% in experiment [15]; 28.4% in experiment [16]; 66.5% in [17]; 26.3% in [18]. Besides, in [19], the growth was 7.42% (active).
